Data on 6 compounds can be found in PubChem BioAssay (Tox21).

Test [1] can be described thus: qHTS assay to identify small molecule agonists of the hypoxia (HIF-1) signaling pathway - cell viability counter screen (AID 1224844; calls by dose curve; note: nearly all actives have a fitted effect of over 50% in size). In short, it runs like this:
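HRE-bla ME-180 cells in medium with 0.5% dialyzed FBS were preincubated 5 hrs at 37C, exposed to compounds for 17 hrs, then viability was read as CellTiter-Glo luminescence after 30 min at room temperature, in the reporter wells.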
A general note: Quantitative high-throughput screening tests each substance at several concentrations.

Test [2] in a line: qHTS assay to identify small molecule agonists of H2AX (AID 1224845; active = well fitted activation curve with a large enough effect in the signal ratio in the repeat runs, not every such curve was filed as active; the % refers to the signal ratio; note: potency is the fitted concentration of half-maximal effect). Summed up: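 Wild-type CHO-K1 cells plated overnight, then exposed 3 hr at 37C to compounds at 15 concentrations (0.76% DMSO). Lysed, then HTRF anti-pH2AX(S139)-cryptate/anti-H2AX-d2 detection after 24 hr at room temperature; emissions 665 and 620 nm.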
Test [3] can be described thus: qHTS assay to identify small molecule agonists of the hypoxia (HIF-1) signaling pathway (AID 1224846; active = well fitted activation curve with a large enough effect in the signal ratio in the repeat runs, not every such curve was filed as active; the % refers to the signal ratio). Summed up:
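HRE-bla ME-180 cells (beta-lactamase reporter under hypoxia response element) were plated at 2,000 cells/well in medium with 0.5% dialyzed FBS, rested 5 hrs, then given compounds in DMSO for 17 hrs at 37C, 5% CO2. Reporter induction was read with CCF4-AM FRET substrate.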

A short description of test [4]: qHTS assay to identify small molecule antagonists of the estrogen related receptor (ERR) signaling pathway from Tox21 library (AID 1224848). Note: nearly all actives have a fitted effect of over 50% in size. Note: potency is the fitted concentration of half-maximal effect. Summed up: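 Cells: ERR line, 2,000/well; 6 h preincubation 37 C/5% CO2. Cpd in DMSO via pin tool; 18 h, 37 C. ONE-Glo, 30 min RT, luminescence.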
A short description of test [5]: qHTS assay to identify small molecule agonists of the estrogen related receptor (ERR) signaling pathway from Tox21 library (AID 1224849; calls by dose curve; note: nearly all actives have a fitted effect of over 15% in size). The settings on record: ERR reporter cell line, ONE-Glo luciferase, 18 h; at 92.4 µM (top of the series). In short, it runs like this: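 ERR reporter cell line (NTP) seeded, rested 6 h at 37 C/5% CO2, then pinned with Tox21 compounds in DMSO. After 18 h at 37 C, ONE-Glo luciferase luminescence was read following 30 min at room temperature.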

Test [6] can be described thus: qHTS RealTime-Glo MT Cell Viability Assay in HepG2 cells - 24 hour (AID 1224867). Note: nearly all actives have a fitted effect of over 50% in size. In short, it runs like this:
(§1)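 Cells + NanoLuc/prosubstrate dispensed (600 cells/well) → 5 h at 37 C/5% CO2 → compounds in DMSO transferred → 40 h incubation at 37 C, luminescence read at 0, 8, 16, 24, 32, 40 h.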

Test [7] can be described thus: qHTS RealTime-Glo MT Cell Viability Assay in HEK293 cells - 32 hour (AID 1224868). Note: top concentration of the series differs between compounds; nearly all actives have a fitted effect of over 50% in size. In short, it runs like this:
(§2)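 Tox21 10K qHTS, HEK293, 600 cells/well, RealTime-Glo reagent co-dispensed with cells; 5 h preincubation, compound by pintool, 37 C, luminescence at 0–40 h.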

Test [8] in a line: A CellTox Green Cytotoxicity Assay to monitor cytotoxicity in HEK293 cells - 0 hour (AID 1224869). Note: nearly all actives have a fitted effect of over 50% in size. In short, it runs like this:
(§3)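 HEK293 cells premixed with CellTox Green dye were seeded at 600 cells/well and left 5 h at 37 C/5% CO2 before pin transfer of 23 nL compound in DMSO. Fluorescence from dye bound to dead-cell DNA was read during 40 h treatment.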

The nature of test [9]: qHTS RealTime-Glo MT Cell Viability Assay in HepG2 cells - 40 hour (AID 1224870). Note: nearly all actives have a fitted effect of over 50% in size. In short, it runs like this:
(§4)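 HepG2 cells mixed with RealTime-Glo MT reagents (NanoLuc plus cell-permeant prosubstrate) were seeded at 600 cells/well, incubated 5 h at 37 C/5% CO2, then pinned with compounds in DMSO; nonlytic luminescence tracked viability during 40 h treatment.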

Test [10] is described as follows: A CellTox Green Cytotoxicity Assay to monitor cytotoxicity in HEK293 cells - 40 hour (AID 1224871). Note: nearly all actives have a fitted effect of over 45% in size. Note: potency is the fitted concentration of half-maximal effect. Summed up:
as §3

Test [11] can be described thus: qHTS RealTime-Glo MT Cell Viability Assay in HEK293 cells - 16 hour (AID 1224872). In short, it runs like this:
as §2

Test [12] is described as follows: qHTS RealTime-Glo MT Cell Viability Assay in HepG2 cells - 8 hour (AID 1224873). Note: nearly all actives have a fitted effect of over 55% in size. Summed up: as §4
The nature of test [13]: qHTS RealTime-Glo MT Cell Viability Assay in HEK293 cells - 40 hour (AID 1224874). Note: nearly all actives have a fitted effect of over 50% in size. The settings on record: RealTime-Glo luminescence; max response: stronger effect = lower value. Summed up:
(§5)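 HEK293 cells mixed with RealTime-Glo reagents (NanoLuc plus cell-permeant prosubstrate) at 600 cells/well, preincubated 5 h at 37 C/5% CO2, then given 23 nL compound in DMSO. Nonlytic luminescence from viable cells was read at 0, 8, 16, 24, 32 and 40 h.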

Test [14] can be described thus: A CellTox Green Cytotoxicity Assay to monitor cytotoxicity in HepG2 cells - 16 hour (AID 1224876). Note: nearly all actives have a fitted effect of over 45% in size. Summed up: (§6)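 HepG2 cells were seeded together with the CellTox Green dye at 600 cells/well, left 5 h at 37 C/5% CO2, then given compounds in DMSO. Fluorescence from dye bound to dead-cell DNA was read repeatedly over 40 h of treatment at 37 C.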
A short description of test [15]: qHTS RealTime-Glo MT Cell Viability Assay in HepG2 cells - 32 hour (AID 1224877). Note: nearly all actives have a fitted effect of over 55% in size. In short, it runs like this:
as §1

Test [16] can be described thus: A CellTox Green Cytotoxicity Assay to monitor cytotoxicity in HepG2 cells - 24 hour (AID 1224878). Note: nearly all actives have a fitted effect of over 45% in size. Note: potency is the fitted concentration of half-maximal effect. In short, it runs like this:
as §6

Test [17] is described as follows: A CellTox Green Cytotoxicity Assay to monitor cytotoxicity in HepG2 cells - 40 hour (AID 1224879). Note: nearly all actives have a fitted effect of over 40% in size. Note: potency is the fitted concentration of half-maximal effect. In short, it runs like this:
as §6

Test [18] can be described thus: qHTS RealTime-Glo MT Cell Viability Assay in HEK293 cells - 0 hour (AID 1224880). Note: top concentration of the series differs between compounds; nearly all actives have a fitted effect of over 45% in size. In short, it runs like this:
as §5

The nature of test [19]: qHTS assay to identify small molecule agonists of H2AX - cell viability counter screen (AID 1224847; calls by dose curve; note: top concentration of the series differs between compounds; nearly all actives have a fitted effect of over 30% in size). Summed up:
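After overnight plating of 1000 CHO-K1 cells per well, a 15-concentration compound series was applied for 3 hr at 37C. Luminescence from CellTiter-Glo, read following 30 min at room temperature, reflected cell viability.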

A short description of test [20]: A CellTox Green Cytotoxicity Assay to monitor cytotoxicity in HEK293 cells - 24 hour (AID 1224875). Note: nearly all actives have a fitted effect of over 45% in size. Note: potency is the fitted concentration of half-maximal effect. Summed up: as §3

The structures appear in SMILES notation. Where “and” joins values, the source holds several entries; their conditions need not be identical. Equal entries are not always repeated. Records with an inconclusive call do not appear. More than one record can exist for a structure, and the calls need not agree. Calls of active or inactive are those of the source. Unless noted, calls come from the whole dose curve; as a rule, active = well fitted curve in the direction sought with a large enough effect in the repeat runs; inconclusive = weak or mixed curves; inactive = no such curve, though single readings can be large; an effect the other way counts as inactive or inconclusive.
% is set by controls: 0 for no effect and ±100 for the full control effect.

Regarding `CC(C)c1ccc(CO)cc1`, the Potency result in [1], in [2], in test [4], in test [6], in [7] and in test [8] was “inactive” throughout. The Potency entry in [9], in [10], in test [11], in test [12], in test [14] and in test [15] was “inactive” each time. The Potency entry in test [16], in test [17] and in test [18] was “inactive” each time. The result in test [3] was inactive. The activity change, positive = activation in test [5] was 2.78% (inactive) and -0.788% (inactive). Besides, the max response in [13] was 0.21% (inactive) and 0.88% (inactive).
Take `NNC(N)=S`: the Potency result in test [1], in test [19], in test [6], in test [7], in test [8] and in [10] was “inactive” each time. Also, the Potency entry in [11], in test [12], in test [14], in test [15], in test [16] and in [17] was “inactive” each time. The Potency entry in [18] was “inactive”. The Potency is 105 µM (active) and inactive in test [2]; 16 µM (active) and 61.1 µM (active) in test [4]. The result in test [3] was inactive. For the same compound, in test [5], the activity change, positive = activation is -76.7% (inactive) and -56.6% (inactive). For the same compound, the max response in test [13] is 1.23% (inactive) and 8.52% (inactive).
`CCC(C)c1ccc(O)cc1` (stereo unspecified): the Potency result in [1], in [2], in test [4], in [6], in test [7] and in test [8] was “inactive” in each case. The Potency entry in test [11], in test [12], in test [15] and in [18] was “inactive” in each case. Also, the outcome in test [3] was inactive. Besides, the activity change, positive = activation in [5] is -5.15% (inactive) and 5.69% (inactive). For the same compound, the Potency in test [10] was 49.4 µM (active) and 43.6 µM (active); in [20], 43.6 µM (active); in test [16], 43.6 µM (active); in test [17], 43.6 µM (active). The max response in [13] was -20.1% (inactive) and -0.111% (inactive).
`COc1ccc(C=O)cc1`: the Potency entry in test [1], in test [2], in [19], in test [6], in [7] and in [9] was “inactive” throughout. Besides, the Potency result in test [10], in test [11], in test [12], in test [14], in [15] and in [16] was “inactive” in each case. The Potency entry in test [17] and in test [18] was “inactive” throughout. Also, the result in test [3] was inactive. Also, in test [13], the max response was 7.64% (inactive) and 1.9% (inactive).
As for `O=[N+]([O-])c1cccc2ccccc12`, the Potency result in [1], in [2], in [4], in test [6], in [7] and in test [8] was “inactive” each time. The Potency result in test [9], in test [10], in test [11], in [12], in [20] and in [14] was “inactive” in each case. Besides, the Potency result in test [15], in [17] and in [18] was “inactive” throughout. Besides, the call in test [3] was inactive. In [5], the activity change, positive = activation is -1.67% (inactive) and -0.342% (inactive). Besides, the max response in test [13] was 3.63% (inactive) and 7.21% (inactive).
On to `CCN(CC)N=O`, for which the Potency entry in test [1], in test [2], in test [4], in [6], in [7] and in test [8] was “inactive” in each case. The Potency result in test [9], in test [10], in test [11], in test [12], in test [20] and in test [14] was “inactive” throughout. The Potency entry in test [15], in [16], in [17] and in test [18] was “inactive” each time. Moreover, in [3], the outcome was inactive. Also, the activity change, positive = activation in test [5] is 0.678% (inactive). Moreover, the max response in test [13] is -2.46% (inactive) and 23.7% (inactive).
